POLI inh: qHTS for Inhibitors of Polymerase Iota; DNA polymerase iota (Homo sapiens), Q9UNA4; Pol iota fluorescent replication assay, 10 min; Potency, µM (top dose mostly 115 µM), for inactives: at the top dose activity, negative = inhibition, actives largely listed as inhibitors; 390,000 tested, 1% active; AID 588590, 2011
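Pol iota at 10 nM preincubated 15 min with compounds at room temperature; reaction started with fluorescent substrate, 50 nM final. Fluorescence read kinetically at 0 and 10 min; buffer-only wells as negative control.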
POLB inh: qHTS Assay for Inhibitors of DNA Polymerase Beta; Pol beta primer extension/strand displacement, fluorescence kinetic; AID 485314, 2010; Potency, µM (titrated, usually from 114 µM), for inactives: at the highest dose activity change, negative = inhibition, usual class: inhibitors; 340,000 tested, 1.3% active; note: % is set by controls: 0 for no effect and ±100 for the full control effect
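Human Pol beta at 10 nM; strand-displacement substrate 50 nM final. Compound exposure 15 min at room temperature before start, reaction 10 min at room temperature.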
FEN1 inhibitor: qHTS Assay for the Inhibitors of Human Flap endonuclease 1 (FEN1); P39748; AID 588795, 2011; 390,000 tested, 0.35% active; Recombinant FEN1 flap cleavage, fluorescence, 15 min; Potency, µM (doses to about 114 µM), for the others: at the highest dose activity change, negative = inhibition, most hits filed as inhibitors; note: % is set by controls: 0 for no effect and ±100 for the full control effect; nearly all actives have a fitted effect of over 65% in size
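Recombinant FEN1 (10 nM) was preincubated with pin-transferred compounds for 15 min at room temperature, then flap DNA substrate (50 nM final) was added. Plates were read at 0 and 15 min, and normalized concentration–response data were fitted to a four-parameter Hill equation.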
WRN inhibitor: qHTS for Inhibitors of WRN Helicase; WRN helicase unwinding, fluorescent forked duplex, kinetic; Potency, µM (series often up to 114 µM), for inactives: top-dose activity change, negative = inhibition, most hits filed as inhibitors; AID 651768, 2012; 360,000 tested, 0.46% active; Bifunctional 3'-5' exonuclease/ATP-dependent helicase WRN (Homo sapiens), Q14191; note: % is set by controls: 0 for no effect and ±100 for the full control effect; nearly all actives have a fitted effect of over 55% in size
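WRN at 20 nM final preincubated with compound 15 min at room temperature; reaction started with 100 nM fluorophore/quencher forked duplex oligonucleotide and 2 mM ATP final. Unwinding followed kinetically by red fluorescence (ex 525, em 598 nm).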
Pol kappa inh: qHTS for Inhibitors of Polymerase Kappa; Potency, µM (top dose mostly 107 µM), for inactives: at the highest dose activity, negative = inhibition, actives largely listed as inhibitors; purified Pol kappa, fluorescent DNA synthesis assay, 10 min; DNA polymerase kappa (Homo sapiens), Q9UBT6; 400,000 tested, 0.53% active; AID 588579, 2011; note: % is set by controls: 0 for no effect and ±100 for the full control effect
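Inhibition of 10 nM Pol kappa is measured by a fluorescent read-out at 0 and 10 min following addition of 50 nM substrate (final), with a 15-min room-temperature compound preincubation.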
POLH inh: qHTS for Inhibitors of Polymerase Eta; DNA polymerase eta (Homo sapiens), Q9Y253; recombinant Pol eta, fluorescent DNA replication assay; Potency, µM (doses to about 114 µM), inactives show at the top dose activity change, negative = inhibition, usual class: inhibitors; 390,000 tested, 1.2% active; note: % is set by controls: 0 for no effect and ±100 for the full control effect
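Fluorescent replication assay: 50 nM final substrate added after a 15 min room-temperature compound preincubation with 10 nM enzyme. Signal taken at 0 min and again at 10 min.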
An asterisk follows results filed as active; ? = inconclusive; / = not tested or not shown; [ ] = remark or other dose. A selection: hits, their analogues and other compounds. The true share with any hit is near 2.4%. Calls come from the whole dose curve; as a rule, active = well fitted curve in the direction sought with a large enough effect; inconclusive = small, poorly fitted or top-dose-only effect, or another doubt; inactive = no such curve, though single readings can be large; an effect the other way counts as inactive or inconclusive. Potency is the fitted concentration of half-maximal effect.

SMILES	POLI inh	POLB inh	FEN1 inhibitor	WRN inhibitor	Pol kappa inh	POLH inh
CN1CCN(c2cc(N3CCN(C(=O)c4ccco4)CC3)c3c4c(onc24)-c2ccccc2C3=O)CC1	?	-11.9%	?	?	-44.6%	?
COc1ccc(/C=N/NC(=O)c2cc(C(C)(C)C)[nH]n2)cc1COc1ccc(F)cc1F	89.1µM*	4.1%	-18.4%	-6.0%	-7.8%	-15.6%
COc1cc2[nH]c3c(=O)n(CCN4CCCCC4)cnc3c2cc1OC	0.7%	-16.2%	-12.1%	-6.8%[57.1 µM]	22.4µM*	-2.2%
COc1ccc(-n2nc(C(=O)NCC(=O)Nc3cccc(Cl)c3)c3ccccc3c2=O)cc1OC	47.8%	25.1µM*	-24.0%	-3.4%	3.5%	?
Cc1cccc(N2CCn3c2nc2c3c(=O)n(CCCc3ccccc3)c(=O)n2C)c1	-3.4%	89.1µM*	3.4%	/	-29.1%	-10.0%
COc1ccc2nc(C)cc(N/N=C/c3ccccc3)c2c1	-21.8%	/	35.5µM*	?	?	?
COC(=O)[C@@H]1C[C@]2(Br)c3ccccc3N(S(=O)(=O)c3ccccc3)[C@@H]2N1C(=O)OC	-15.7%	/	3.2%	0.2%	3.2%	-12.4%
O=C(C[N+]12CN3CN(CN(C3)C1)C2)c1ccc(O)c(O)c1	10µM*	/	14.1µM*	/	3.16µM*	/
COc1cccc(/C=C(/C#N)c2ccc(Cl)cc2)c1OCc1cccc(C(=O)O)c1	56.9%	?	-3.1%	-4.8%	-5.4%	-1.0%
CC1(C)NC(=O)N(CC(=O)OCC(=O)c2ccc(Cl)s2)C1=O	21.8%	/	-7.3%	-4.6%	-8.8%	3.4%
O=C(c1ccc2ccccc2c1)N1CCN(S(=O)(=O)/C=C/c2ccccc2)CC1	16.2%	7.0%	-5.5%	-0.2%	-5.3%	-16.6%
Cc1ccc(N2CC(C(=O)NCC3CCCO3)CC2=O)cc1Cl (centres undefined)	1.3%	-1.1%	-2.1%	-0.7%	-8.0%	-10.9%
CC(=O)Nc1ccc(NC2=CC(=O)c3ccccc3C2=O)cc1	57.5%	-15.2%	-8.7%	-10.3%	-9.7%	?
N#Cc1c(C(F)(F)F)cc(-c2cccs2)nc1SCC(=O)Nc1ccc(Cl)cc1	10.1%	23.3%	-6.4%	/	-11.1%	-15.1%
COc1cc(-c2cnc3c(NC=O)cc(-c4ccc(N5CCN(C)CC5)cc4)cn23)cc(OC)c1OC	/	/	/	50.1µM*	/	/
COc1ccc(CCNC(=O)CCc2nc3sc4c(c3c(=O)[nH]2)CCCC4)cc1	?	35.5µM*	-13.6%	-27.7%	-26.8%	?
CCOC(=O)c1sc(NC(=O)C2CC=CCC2C(=O)O)nc1C (centres undefined)	?	44.7µM*	-15.0%	-15.7%[57.1 µM]	-5.8%	79.4µM*
Cc1ccccc1NC(=O)Cn1c(O)c(N=NC(=O)c2ccccc2O)c2ccccc21	?	10µM*	-27.5%	-17.2%[57.1 µM]	?	?
O=C(CSc1nc2c(cnn2-c2ccccc2)c(=O)[nH]1)N1CCCCC1	30.3%	24.0%	-6.6%	-15.8%	-3.3%	-19.0%
Cc1ccc(C(=O)Nc2ccc(S(=O)(=O)Nc3onc(C)c3C)cc2)cc1	4.2%	4.8%	-3.6%	/	-17.1%	/
CSc1ccc(-c2sc(Nc3ccccc3)n[n+]2-c2ccccc2)cc1	?	?	22.4µM*	20.5%	-15.1%	3.6%
CCN1CC(CN(C)Cc2nc(COc3ccccc3)no2)CC1=O (centres undefined)	104.2%	33.6%	12.9%	6.1%	2.0%	-22.1%
CCOc1ccccc1NC(=O)CSc1ccc(-c2ccco2)nn1	56.2µM*	?	-1.2%	-14.5%[11.6 µM]	-23.3%	?
CN(C)S(=O)(=O)N1CCC(CCCC2CCN(S(=O)(=O)N(C)C)CC2)CC1	20.2%	3.4%	-3.4%	-2.3%	-9.0%	-9.2%
COc1ccccc1Nc1nnc(C)c(=O)[nH]1	15.5%	29.8%	-3.4%	12.7%	-1.9%	2.1%
SMILES	POLI inh	POLB inh	FEN1 inhibitor	WRN inhibitor	Pol kappa inh	POLH inh
CS(=O)(=O)Nc1cccc(-c2nc(Nc3ccccc3)c3ccccc3n2)c1	/	/	/	/	-7.4%[60.1 µM]	/
COc1cccc(/C=N/Nc2ccc([N+](=O)[O-])cc2)c1O	19.9%	44.7µM*	1.1%	-16.5%	-3.9%	-12.1%
Cc1ccc(NC(=O)Nc2nnc(-c3ccncc3)s2)cc1C	22.4µM*	1.2%	-11.3%	-4.7%[11.6 µM]	?	89.1µM*
Cc1cc(NS(=O)(=O)c2ccc(NC(=O)c3c(F)c(F)c(F)c(F)c3F)cc2)nc(C)n1	-0.7%	?	-3.3%	?	-10.3%	-5.2%
O=C(COC(=O)COc1ccccc1)NCc1ccco1	15.1%	/	-0.3%	-3.5%	1.5%	-4.0%
COc1ccc(/C=N/NC(=O)c2ccc(C)cc2)cc1CN1CCN(c2ccc(F)cc2)CC1	8.8%	43.0%	-8.0%	1.9%	-6.2%	-8.1%
Cc1ccc(S(=O)(=O)c2cc(Nc3ccccc3)ccc2O)cc1	50.1µM*	/	?	-15.3%	39.8µM*	-6.3%
C#Cc1ccc([C@H]2C=C(C(=O)OCC=C)O[C@@H](OCc3ccc(CO)cc3)C2)cc1	?	/	?	-15.2%	?	28.2µM*
Cc1occc1C(=O)NCc1cccc(CNC(=O)c2ccoc2C)c1	15.8µM*	22.4µM*	?	39.8µM*	31.6µM*	3.55µM*
CCc1ncc(C(O)c2ccc(Cl)cc2)n1Cc1ccccc1 (centres undefined)	/	/	/	-2.4%	/	-3.1%
O=C(c1ccccc1)c1ccccc1N1C(=O)C=CC1=O	108.7%	3.2%	-10.3%	12.6µM*	-14.8%	-10.2%
Cc1cc(C)c2c(=O)n(CC(=O)N3CCC(N4CCCCC4)CC3)sc2n1	17.2%	31.5%	?	2.2%	-5.8%	-14.0%
Nc1nonc1C(=O)N/N=C/c1ccc(-c2cccc(C(=O)O)c2)o1	/	17.8µM*	/	/	/	/
CCN(c1ccccc1)c1nnc(NC(=O)Nc2ccc(Br)cc2F)s1	32.8%	1.6%	-6.9%	/	1.0%	-18.0%
O=C(Nc1ccc2c(c1)N(S(=O)(=O)c1cccs1)CCC2)c1c(F)cccc1Cl	4.7%	/	-13.4%	-6.7%	-8.8%	-8.8%

Compound activity (PubChem)
